One may read the inhibition as the change of the read-out against control, counted positive when it falls.

The text below walks through data of PubChem BioAssay.

Assay [1] is described as follows: growth inhibition of DIPG cells – cell-based, MIPE5.0 library, qHTS (AID 1347068; cut-off not given, nearly all actives have IC50 up to about 30 µM). As to conditions: SU-DIPG-XXV viability.
A short description of assay [2]: viability loss with induced miR-34 in A549 – imaging, A549 dox-inducible miR-34, nuclei and caspase counts, primary screen (AID 1347080;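 active means compounds whose cell count with miR-34 switched on is under 0.7 times the count with it off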). Conditions: A549 miR-34 inducible, Hoechst nuclei count, 48 h.
Assay [3] in a line: growth inhibition, single agent or in combination, cell-based, chromothripsis tumors, cisplatin or BGB combos (AID 1671449).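 Further: cells exposed for 96 hours; 0% = vehicle DMSO and 100% = killing by high DMSO.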 Conditions: LFS_MB_P medulloblastoma cells.
A short description of assay [4]: growth inhibition, single agent and combos, cell-based, chromothripsis tumors, cisplatin or BGB combos (AID 1671450).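 Further: cells exposed to compound for four days; 0% = vehicle DMSO and 100% = cell killing by high DMSO.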 Conditions: HDN33 neuroblastoma cells, stronger effect = higher value.
A short description of assay [5]: growth inhibition, single agents and combos, ICB984, cell-based, cisplatin or BGB combos, synergistic combos for chromothripsis tumors (AID 1671451; call rule not given here;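 further: cells exposed for 96 hours before readout; 0% = vehicle DMSO and 100% = killing by high DMSO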). As to conditions: ICB984 medulloblastoma cells, drug combinations, stronger effect = higher value.
Assay [6] in a line: growth inhibition, single agents and combos, LFS_MB_1R, cell-based, cisplatin or BGB combos, synergistic combos for chromothripsis tumors (AID 1671452).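 Further: cells exposed for 96 hours before readout.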 Conditions: LFS_MB_1R medulloblastoma cells, stronger effect = higher value.
A short description of assay [7]: growth inhibition, single agents and combos, HTB85, cell-based, BGB or cisplatin IC20 combos, synergistic combos for chromothripsis tumors (AID 1671453).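 Further: cells exposed for 96 hours before readout; 0% = vehicle DMSO and 100% = high DMSO killing control.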 As to conditions: HTB85 osteosarcoma cells, drug combinations, stronger effect = higher value.
Assay [8] in a line: growth inhibition, single agents and combos, CRL2098, cell-based, BGB or cisplatin IC20 combos, synergistic combos for chromothripsis tumors (AID 1671454).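 Further: cells exposed for 96 h before readout; 0% = vehicle DMSO and 100% = killing by high DMSO.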 As to conditions: CRL2098 osteosarcoma cells, drug combinations, stronger effect = higher value.
Assay [9] is described as follows: growth inhibition, single agents and combos, HD-MB03, cell-based, BGB or cisplatin IC20 combos, synergistic combos for chromothripsis tumors (AID 1671455; in the data active means inhibition above about 83%;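 further: 0% = vehicle DMSO and 100% = high DMSO as cytotoxic control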). As to conditions: HD-MB03 medulloblastoma cells, stronger effect = higher value.
Assay [10] can be described thus: growth inhibition, single agents and combos, UWB1.289, cell-based, BGB or cisplatin combos, synergistic combos for chromothripsis tumors (AID 1671456).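 Further: cells exposed to compound for four days; 0% = vehicle DMSO and 100% = killing by high DMSO.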 Conditions: UWB1.289 ovarian carcinoma cells, stronger effect = higher value.
Assay [11] can be described thus: growth inhibition, single agents and combos, LFS_MB_2R, cell-based, cisplatin combos, synergistic combos for chromothripsis tumors (AID 1671457).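 Further: cells exposed to compound for four days before readout.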 As to conditions: LFS_MB_2R medulloblastoma cells, stronger effect = higher value.
Assay [12] can be described thus: growth inhibition, MDA-MB-436, cell-based, BGB or cisplatin combos, synergistic combos for chromothripsis tumors (AID 1671458; call rule not given here;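 further: cells exposed for 96 hours; 0% = vehicle DMSO and 100% = killing by high DMSO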). As to conditions: MDA-MB-436 breast carcinoma growth inhibition, drug combinations, stronger effect = higher value.
The nature of assay [13]: UWB1.289_BRCA1 ovarian cancer growth, cell-based, BGB or cisplatin combinations (AID 1671459). Conditions: UWB1.289 BRCA1 ovarian carcinoma, drug combinations, stronger effect = higher value.
Assay [14] in a line: drug combination toxicity in non-malignant astrocytes – cell-based, BGB or cisplatin IC20 combos, cytotoxicity control for chromothriptic childhood tumor combination screen (AID 1671460).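 Further: cells exposed to compounds for 96 hours before viability readout; 0% = vehicle and 100% = killing control.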 Conditions: Human astrocytes, viability inhibition, drug combinations, at 0.5 µM, stronger effect = higher value.
The nature of assay [15]: BT084 cell growth, single and combined drugs, ICGC_MB145, cisplatin and BGB IC40 combos (AID 1671461).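 Further: cells exposed to drugs for 96 hours; 0% = vehicle DMSO and 100% = high DMSO full killing control.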 Conditions: BT084 medulloblastoma cells, drug combinations, stronger effect = higher value.
The nature of assay [16]: RCMB18 cell growth, single agent and combined, cisplatin and BGB IC40 combos (AID 1671462).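 Further: cells exposed to compound for four days.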 Conditions: RCMB18 medulloblastoma cells, stronger effect = higher value.
Assay [17] can be described thus: CRL1545 cell growth, single agent and combined, cisplatin and BGB IC20 combos (AID 1671464).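 Further: cells exposed to compound for 96 hours before readout; 0% = vehicle DMSO and 100% = high DMSO killing control.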 As to conditions: CRL1545 osteosarcoma cells, stronger effect = higher value.
Setting [18] is: measured here: combination with BGB IC40, at 0.05 µM.
Where [19] appears, read: measured here: with BGB IC20 combination, at 0.5 µM.
The mark [20] stands for this setting: measured here: with cisplatin IC20 combination, at 0.5 µM.
[21] abbreviates: measured here: combination with cisplatin, at 0.5 µM.
Setting [22] is: measured here: combination with cisplatin, at 5 µM.

Inconclusive results are not listed. Active and inactive are the calls of the source. Unless noted, no stated cut-off is given here; in the data, active means inhibition above about 80%; inactive means the rest.

Take `O=C(Nc1cccc(C(F)(F)F)c1)c1cccc2cc(Oc3cc(CO)ncn3)ccc12`: the call in assay [1] was inactive.

Take `CCC1CCCCN1C(=O)n1ncc(C(O)(c2ccccc2)c2ccccc2)n1` (configuration not stated): the compound was classed as inactive in assay [1].

For `CCOC(=O)C1=CCCCC1S(=O)(=O)Nc1ccc(F)cc1Cl` (configuration not stated), in assay [1], the outcome was inactive.

`CC[C@@H]1[C@H](F)C(=O)N[C@@H]1COc1nccc2cc(C(N)=O)c(OC)cc12`: in [1], the result was inactive.

Consider `CN(C)c1cc(NC(=O)CNC(C)(C)C)c(O)c2c1C[C@H]1C[C@@H]3C(C(=O)C(C(N)=O)=C(O)[C@H]3N(C)C)C(=O)C1=C2O` (some centres not stated), for which the fold change in assay [2] (stronger effect = lower value, cell number ratio, induced over uninduced) is 0.886 (inactive); in assay [2] (measured here: relative caspase fold change +Dox/-Dox), 0.781. The cell count in [2] (measured here: total cells with miR-34 induction, stronger effect = lower value) came to 8740; in assay [2] (measured here: total cells without miR-34 induction) it was 9860.

As to `NCCOc1cc(C(=O)Nc2cc(OCCN)c3ccccc3n2)nc(C(=O)Nc2cc(OCCN)c3ccccc3n2)c1`, in assay [1], the call was inactive. In addition, the inhibition was 2.22% (inactive) in assay [3] (at 0.5 µM, stronger effect = higher value); -38.8% in [3] (measured here: combination with BGB IC20, at 0.005 µM); 62.7% in assay [3] (measured here: combination with BGB IC40, at 0.005 µM); -24.9% in [3] (setting [18]); 12.8% in assay [3] (measured here: combination with cisplatin, at 0.5 µM, stronger effect = higher value); -64.9% in assay [3] (measured here: combination with cisplatin, at 5 µM, stronger effect = higher value). Further, the inhibition in assay [4] (BGB combo, at 5 µM) was -54.1%; in assay [4] (at 0.5 µM) it was -9.7% (inactive); in [4] (cisplatin combo, at 5 µM), -17.5%; in assay [4] (setting [19]), -37.5%; in assay [4] (setting [20]), 8.64%; in [4] (single agent, at 5 µM), -33.3%. The inhibition in assay [5] (BGB IC20 combo, at 0.005 µM) was -1.03%; in [5] (BGB IC40 combo, at 0.005 µM), -1.14%; in assay [5] (BGB IC40 combo, at 0.05 µM), 41.5%; in assay [5] (at 0.5 µM), -7.14% (inactive); in assay [5] (cisplatin combo, at 0.05 µM), 38.8%; in assay [5] (cisplatin combo, at 0.5 µM), 5%. Also, the inhibition in assay [5] (cisplatin combo, at 5 µM) is -7.59%; in assay [5] (measured here: 5 uM single agent, at 5 µM) it was -6.04%; in assay [6] (at 0.5 µM), -45.4% (inactive); in [6] (setting [18]), -42.8%; in assay [6] (setting [21]) it was -52.8%; in assay [6] (setting [22]) it was -9.07%. For the same compound, the inhibition in assay [7] (at 0.5 µM) was -5.41% (inactive); in assay [7] (measured here: with BGB IC20, at 0.5 µM) it was 16.9%; in [7] (measured here: with BGB IC20, at 5 µM), 14.7%; in [7] (measured here: with cisplatin IC20, at 0.5 µM) it was -18.6%; in assay [7] (measured here: with cisplatin IC20, at 5 µM) it was 11.6%; in [7] (single agent, at 5 µM), -2.66%. The inhibition was -35.9% (inactive) in assay [8] (at 0.5 µM); -36.6% in [8] (measured here: combination with BGB at IC20, at 0.5 µM); -37.8% in [8] (measured here: combination with cisplatin at IC20, at 0.5 µM); -13.1% (inactive) in assay [9] (at 0.5 µM); -12.1% in assay [9] (measured here: combo with BGB at IC20, at 0.5 µM); -20.4% in assay [9] (measured here: combo with cisplatin at IC20, at 0.5 µM). Besides, the inhibition is -1.71% (inactive) in [10] (at 0.5 µM); -20.7% in assay [10] (measured here: inhibition with BGB combination, at 0.05 µM); -14.5% in [10] (measured here: inhibition with cisplatin combination, at 0.05 µM); -18.8% (inactive) in assay [11] (at 0.5 µM); -2.5% in assay [11] (setting [21]); -13.9% in [11] (setting [22]). For the same compound, the inhibition in [12] (at 0.5 µM) is 0.88% (inactive); in [12] (measured here: BGB combination, at 0.5 µM), 5.33%; in assay [12] (measured here: BGB combination, at 5 µM), 54.3%; in assay [12] (measured here: cisplatin combination, at 0.5 µM), -17.7%; in assay [12] (measured here: cisplatin combination, at 5 µM), 63.8%; in assay [13] (BGB combination, concentration series, at 5 µM), 15.3%. Further, the inhibition in assay [13] (at 0.5 µM) is -6.49% (inactive); in assay [13] (cisplatin combination, concentration series, at 5 µM) it was 19.1%; in assay [14], 5.8% (inactive); in [14] (measured here: combo with BGB IC20), 5.26%; in assay [14] (measured here: combo with cisplatin IC20) it was 9.36%; in assay [15] (at 0.5 µM), -11.2% (inactive). The inhibition was -3.81% in assay [15] (cisplatin combination, at 0.5 µM); -140% in [15] (cisplatin combination, at 5 µM); -28.5% in assay [15] (measured here: BGB IC40 combination 0.05 uM, at 0.05 µM); -22.2% in assay [15] (single agent, at 5 µM); -16.6% (inactive) in assay [16] (at 0.5 µM); -19.4% in [16] (cisplatin combo, at 5 µM). The inhibition in assay [16] (measured here: BGB IC40 combination, at 0.05 µM) is -9.5%; in assay [16] (setting [21]), -38.3%; in assay [16] (single agent, at 5 µM), -10.4%; in assay [17] (at 0.5 µM), 11.6% (inactive); in [17] (setting [19]) it was -1.76%; in [17] (setting [20]), 17%. Further, the inhibition in assay [17] (single agent, at 0.05 µM) was -15.4%; in assay [17] (single agent, at 5 µM), 55%.
